Structures are written as SMILES. Active and inactive are the calls of the source. Unless noted, the call rests on the fitted dose curve; in most records, active means well fitted curve in the direction sought with a large enough effect in the repeat runs; inconclusive means weak or mixed curves; inactive means no such curve, though single readings can be large; an effect the other way counts as inactive or inconclusive.

The nature of assay [1]: qHTS assay to identify small molecule antagonists of the thyroid receptor (TR) signaling pathway (AID 743065). Further: series mostly up to about 70 µM; nearly all actives have a fitted effect of over 55% in size. The essentials: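 GH3.TRE-Luc rat pituitary cells (two TREs driving luciferase) were dosed with compound, then stimulated with 1 nM T3 (final) for 23.5 h at 37 C. ONE-Glo luminescence was the read-out, with CellTiter-Fluor fluorescence as the cytotoxicity counter-screen.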

Assay [2] has as its system thyroid hormone receptor (rat, GH3 cells). Kind of assay: qHTS assay to identify small molecule agonists of the thyroid receptor (TR) signaling pathway (AID 743066; calls by dose curve).
The target of assay [3] is Estrogen receptor (Homo sapiens) (UniProt P03372). Kind of assay: qHTS assay to identify small molecule antagonists of the estrogen receptor alpha (ER-alpha) signaling pathway (AID 743069; active means well fitted curve in the direction sought with a large enough effect in the signal ratio in the repeat runs, not every such curve was filed as active; inconclusive means weak or mixed curves, or effect the other way; inactive means no such curve, though single readings can be large or run the other way; the % refers to the signal ratio). Summed up: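 Reporter cells (ER-alpha-bla, HEK293 background) are conditioned overnight in stripped-serum medium (2% charcoal-stripped FBS). Compound and 17beta-estradiol exposure runs 18 hr at 37C, 5% CO2.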
Chain of Estrogen receptor (Homo sapiens) (P03372 whole entry, looked up): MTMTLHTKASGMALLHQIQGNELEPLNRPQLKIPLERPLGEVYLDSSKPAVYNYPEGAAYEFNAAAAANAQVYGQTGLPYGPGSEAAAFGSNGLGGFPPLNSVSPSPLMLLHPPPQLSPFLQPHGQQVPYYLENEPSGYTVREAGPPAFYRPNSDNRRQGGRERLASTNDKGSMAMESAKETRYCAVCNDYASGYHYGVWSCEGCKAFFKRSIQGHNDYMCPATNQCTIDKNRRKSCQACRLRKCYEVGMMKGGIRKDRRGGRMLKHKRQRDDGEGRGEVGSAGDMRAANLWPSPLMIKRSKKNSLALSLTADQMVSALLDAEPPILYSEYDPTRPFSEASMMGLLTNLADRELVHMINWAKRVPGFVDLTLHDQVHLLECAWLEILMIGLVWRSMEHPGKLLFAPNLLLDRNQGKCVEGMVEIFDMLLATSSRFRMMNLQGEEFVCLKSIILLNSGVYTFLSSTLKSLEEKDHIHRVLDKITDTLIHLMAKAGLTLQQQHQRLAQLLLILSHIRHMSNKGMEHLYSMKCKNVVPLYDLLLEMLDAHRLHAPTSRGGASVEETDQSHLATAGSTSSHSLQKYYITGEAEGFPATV

Assay [4] has the same target. Kind of assay: qHTS assay to identify small molecule agonists of the estrogen receptor alpha (ER-alpha) signaling pathway (AID 743075; calls by dose curve;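 further: HEK293 GripTite cells with ER-alpha and UAS-driven beta-lactamase reporter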; further: potency means the concentration at half of the fitted maximal effect).
For assay [5] the target is unchanged. Kind of assay: qHTS assay to identify small molecule agonists of the estrogen receptor alpha (ER-alpha) signaling pathway using the BG1 cell line (AID 743079). Further: nearly all actives have a fitted effect of over 20% in size. Further: potency means the concentration at half of the fitted maximal effect.
Assay [6] in a line: qHTS assay to identify small molecule antagonists of the estrogen receptor alpha (ER-alpha) signaling pathway using the BG1 cell line (AID 743080; calls by dose curve;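 further: BG1 cells stimulated with 17beta-estradiol alongside compound; series mostly up to about 70 µM; nearly all actives have a fitted effect of over 25% in size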). The essentials:
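Luminescence from a 4×ERE-luciferase reporter in BG1-Luc-4E2 cells served as read-out. Cells, pre-cultured 5 days in stripped-serum phenol-red-free medium, were exposed to compound with 17beta-estradiol co-stimulation for 21.5 h at 37 C.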
On the technique in general: In qHTS, concentration-response curves come from the screen itself.

The nature of assay [7]: qHTS assay to identify small molecule antagonists of the estrogen receptor alpha (ER-alpha) signaling pathway using the BG1 cell line - cell viability counter screen (AID 743081).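 Further: compound given together with 17beta-estradiol as the ER stimulus; series mostly up to about 70 µM; nearly all actives have a fitted effect of over 45% in size.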
The next assay has as its target Aromatase (Homo sapiens) (UniProt P11511). Kind of assay: qHTS assay to identify aromatase inhibitors (AID 743083). Further: series mostly up to about 70 µM; nearly all actives have a fitted effect of over 55% in size.
Assay [8] is described as follows: qHTS assay to identify aromatase inhibitors - cell viability counter screen (AID 743084).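 Further: cells stimulated with testosterone during compound exposure; nearly all actives have a fitted effect of over 55% in size.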
Assay [9] addresses Aryl hydrocarbon receptor (Homo sapiens) (UniProt P35869). Kind of assay: qHTS assay to identify small molecule that activate the aryl hydrocarbon receptor (AhR) signaling pathway (AID 743085). Further: nearly all actives have a fitted effect of over 15% in size. Further: potency means the concentration at half of the fitted maximal effect.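 On activation: HG2L7.5c1 human HepG2 liver cells with stably integrated DRE-driven firefly reporter; series mostly up to about 70 µM.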 Summed up: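 A multiplexed format paired cell viability (CellTiter-Fluor fluorescence) with AhR-dependent luciferase output (ONE-Glo luminescence) in the same wells of HepG2 DRE-luc cells after 24 h compound exposure at 37C.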

Assay [10] is described as follows: qHTS assay to identify small molecule that activate the aryl hydrocarbon receptor (AhR) signaling pathway - cell viability counter screen (AID 743086).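 Further: HepG2 liver cells carrying the AhR DRE luciferase reporter; series mostly up to about 70 µM; nearly all actives have a fitted effect of over 45% in size.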 The essentials:
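HepG2-AhR-luc (HG2L7.5c1) cells, 4000/well, treated 24 h at 37 C with compound; viability measured as CellTiter-Fluor fluorescence after 30 min in the same wells as the luciferase read.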

The target in assay [11] is Peroxisome proliferator-activated receptor gamma (Homo sapiens) (UniProt P37231). Kind of assay: qHTS assay to identify small molecule agonists of the peroxisome proliferator-activated receptor gamma (PPARg) signaling pathway (AID 743094; active means well fitted activation curve with a large enough effect in the signal ratio in the repeat runs, not every such curve was filed as active; inconclusive means weak or mixed curves, or effect the other way; inactive means no such curve, though single readings can be large or run the other way; the % refers to the signal ratio; further: potency means the concentration at half of the fitted maximal effect). The essentials: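 Quantitative HTS agonist mode: stable HEK293H line with UAS-beta-lactamase reporter under PPARg control, 17 h compound exposure at 37C, fluorescence after 1 h FRET substrate loading at room temperature.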
Chain of Peroxisome proliferator-activated receptor gamma (Homo sapiens) (P37231 whole entry, looked up): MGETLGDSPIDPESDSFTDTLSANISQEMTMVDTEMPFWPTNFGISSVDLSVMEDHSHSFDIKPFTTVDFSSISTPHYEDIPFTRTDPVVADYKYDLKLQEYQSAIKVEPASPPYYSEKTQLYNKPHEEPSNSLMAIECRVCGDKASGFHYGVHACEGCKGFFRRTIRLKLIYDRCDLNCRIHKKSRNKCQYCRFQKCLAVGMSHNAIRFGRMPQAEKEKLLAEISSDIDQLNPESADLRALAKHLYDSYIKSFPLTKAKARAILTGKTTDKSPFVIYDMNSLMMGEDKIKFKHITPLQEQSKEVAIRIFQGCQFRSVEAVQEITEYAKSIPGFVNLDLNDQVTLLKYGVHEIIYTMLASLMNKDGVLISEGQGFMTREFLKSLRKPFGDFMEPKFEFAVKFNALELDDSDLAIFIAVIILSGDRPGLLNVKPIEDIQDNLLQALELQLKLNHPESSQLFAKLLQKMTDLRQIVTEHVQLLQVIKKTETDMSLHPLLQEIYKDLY

Assay [12] is described as follows: qHTS assay to identify small molecule antagonists of the peroxisome proliferator-activated receptor gamma (PPARg) signaling pathway - cell viability counter screen (AID 743194). Further: nearly all actives have a fitted effect of over 55% in size. Summed up:
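Cytotoxicity counter screen in PPARg-bla HEK293H cells, same wells as reporter assay. Compounds plus 50 nM rosiglitazone (final) for 17 h at 37 C, then viability read by CellTiter-Glo luminescence.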

Assay [13] in a line: qHTS assay for small molecule agonists of the antioxidant response element (ARE) signaling pathway - cell viability counter screen (AID 743203; calls by dose curve; further: nearly all actives have a fitted effect of over 55% in size). The essentials: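 Seeded at 2,000 cells/well, ARE-bla HepG2 cells were incubated 5 hrs before compound addition. After 16 hrs of treatment at 37C with 5% CO2, CellTiter-Glo reagent was added and luminescence read 30 min later.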
Assay [14] in a line: qHTS assay for small molecule activators of the heat shock response signaling pathway (AID 743210; active means well fitted activation curve with a large enough effect in the signal ratio in the repeat runs, with a control signal flat, not every such curve was filed as active; inconclusive means weak or mixed curves; the % refers to the signal ratio;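 further: HeLa cells with beta-lactamase reporter driven by heat shock elements; series mostly up to about 63 µM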). The essentials:
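Quantitative high-throughput format using an engineered HeLa line in which heat shock response elements drive beta-lactamase; after 5 h with compound, cells received a B/G FRET substrate and fluorescence was read.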

Assay [15] can be described thus: qHTS assay for small molecule agonists of the antioxidant response element (ARE) signaling pathway (AID 743202; active means well fitted activation curve with a large enough effect in the signal ratio in the repeat runs, not every such curve was filed as active; inconclusive means weak or mixed curves, or effect the other way; inactive means no such curve, though single readings can be large or run the other way; the % refers to the signal ratio). Summed up:
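Agonist mode reporter screen: HepG2 cells with ARE-controlled beta-lactamase are incubated with test compounds for 16 h at 37 C, and beta-lactamase activity is measured as fluorescence of cleaved B/G FRET substrate.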

Assay [16] can be described thus: qHTS assay to identify small molecule antagonists of the estrogen receptor alpha (ER-alpha) signaling pathway - cell viability counter screen (AID 743074; calls by dose curve;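 further: HEK293 cells carrying ER-alpha-UAS-bla reporter stimulated with 17beta-estradiol; nearly all actives have a fitted effect of over 45% in size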).
The target in assay [17] is Peroxisome proliferator-activated receptor gamma (Homo sapiens) (UniProt P37231). Kind of assay: qHTS assay to identify small molecule antagonists of the peroxisome proliferator-activated receptor gamma (PPARg) signaling pathway (AID 743191; calls by dose curve; further: series mostly up to about 63 µM; nearly all actives have a fitted effect of over 30% in size). Summed up: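 GeneBLAzer PPARg UAS-bla HEK293H cells, 5 h post-plating, exposed to compounds 17 h at 37C. LiveBLAzer B/G FRET substrate added for 1 h at room temperature; beta-lactamase reporter read by fluorescence intensity.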

The nature of assay [18]: qHTS assay for small molecule activators of the heat shock response signaling pathway - cell viability counter screen (AID 743209). Further: nearly all actives have a fitted effect of over 50% in size. The essentials: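 First, HSE-bla HeLa cells were seeded at 1500 cells/well and kept overnight at 37 C. Next, compounds were pinned in and incubated 5 h. After the FRET substrate step, CellTiter-Glo was added and luminescence read 30 min later.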

Chain of Aromatase (Homo sapiens) (P11511 whole entry, looked up): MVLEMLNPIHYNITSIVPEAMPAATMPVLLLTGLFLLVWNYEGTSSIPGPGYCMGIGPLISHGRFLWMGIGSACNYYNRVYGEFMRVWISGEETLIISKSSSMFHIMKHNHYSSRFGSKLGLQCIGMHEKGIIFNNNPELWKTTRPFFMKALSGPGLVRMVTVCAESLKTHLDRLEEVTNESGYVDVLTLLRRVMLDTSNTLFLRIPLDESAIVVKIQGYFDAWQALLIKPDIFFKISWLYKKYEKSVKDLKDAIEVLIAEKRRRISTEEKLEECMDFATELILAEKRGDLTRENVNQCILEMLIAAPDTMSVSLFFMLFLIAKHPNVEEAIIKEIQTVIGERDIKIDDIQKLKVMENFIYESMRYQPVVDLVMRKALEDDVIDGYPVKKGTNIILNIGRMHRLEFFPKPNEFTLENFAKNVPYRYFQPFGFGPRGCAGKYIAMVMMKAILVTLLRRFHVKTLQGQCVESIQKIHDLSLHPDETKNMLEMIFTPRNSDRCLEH
Chain of Aryl hydrocarbon receptor (Homo sapiens) (P35869 whole entry, looked up): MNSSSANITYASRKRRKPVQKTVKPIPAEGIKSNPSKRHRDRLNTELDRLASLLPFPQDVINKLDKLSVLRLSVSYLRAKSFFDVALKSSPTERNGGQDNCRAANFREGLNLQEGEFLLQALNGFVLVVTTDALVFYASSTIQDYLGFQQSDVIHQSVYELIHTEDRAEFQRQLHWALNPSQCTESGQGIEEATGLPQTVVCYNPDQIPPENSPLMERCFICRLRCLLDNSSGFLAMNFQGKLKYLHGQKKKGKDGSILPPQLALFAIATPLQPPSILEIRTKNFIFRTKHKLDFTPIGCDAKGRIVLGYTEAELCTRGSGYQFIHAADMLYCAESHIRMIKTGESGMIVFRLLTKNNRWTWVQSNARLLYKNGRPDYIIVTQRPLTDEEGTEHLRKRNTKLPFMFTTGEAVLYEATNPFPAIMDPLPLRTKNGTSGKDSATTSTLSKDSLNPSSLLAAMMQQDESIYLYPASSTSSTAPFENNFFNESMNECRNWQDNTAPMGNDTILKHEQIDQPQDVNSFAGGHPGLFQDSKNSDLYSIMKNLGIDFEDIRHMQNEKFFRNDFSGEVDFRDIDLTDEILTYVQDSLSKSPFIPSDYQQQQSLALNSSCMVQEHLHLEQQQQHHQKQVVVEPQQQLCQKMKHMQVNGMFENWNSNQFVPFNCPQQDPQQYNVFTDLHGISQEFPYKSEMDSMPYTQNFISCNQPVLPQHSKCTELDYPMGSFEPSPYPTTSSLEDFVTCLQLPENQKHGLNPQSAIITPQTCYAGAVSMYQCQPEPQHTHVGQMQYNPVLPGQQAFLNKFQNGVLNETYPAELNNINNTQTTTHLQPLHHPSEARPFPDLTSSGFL

Consider `O=C(O)c1cccc(C(=O)O)c1C(=O)O`, for which the Potency entry in assay [1], in [3], in assay [4], in [5], in assay [6] and in [7] was “inactive” throughout. The Potency entry (with Aromatase (Homo sapiens); in assay [8]; in assay [9]; in [10]; in [11]; in assay [12]) was “inactive” in each case. For the same compound, the Potency result in [13] was “inactive”. In addition, the call in [2] and in assay [14] was inactive.
As for `CCCCCCCCNC`, the Potency result (in assay [1]; in [7]; in the assay with Aromatase (Homo sapiens); in assay [8]; in assay [10]; in assay [11]) was “inactive” each time. The Potency result in assay [12], in assay [15] and in assay [13] was “inactive” in each case. The result in [2] was inactive.
In the case of `O=C(Nc1ccc2c(c1)Cc1ccccc1-2)C(F)(F)F`, the compound was classed as inactive in assay [2], in [16] and in assay [14]. In addition, the Potency result (in assay [7]; in the assay with Aromatase (Homo sapiens); in [8]; in [10]; in assay [11]; in [12]) was “inactive” throughout. Moreover, the Potency in assay [9] was 61.1 µM (active).
As to `CCCCCCCCS`, the compound was classed as inactive in assay [2], in [18] and in assay [14]. Further, the Potency result (in assay [4]; in assay [5]; in assay [6]; in assay [7]; with Aromatase (Homo sapiens); in [8]) was “inactive” in each case. In addition, the Potency entry in assay [9], in assay [10], in assay [17], in assay [12], in assay [15] and in [13] was “inactive” each time.
As for `NC(=O)c1cc[n+](CC2=C(C(=O)[O-])N3C(=O)[C@@H](NC(=O)Cc4cccs4)[C@H]3SC2)cc1`, the Potency entry (in assay [3]; in [4]; in [5]; in [6]; in assay [7]; with Aromatase (Homo sapiens)) was “inactive” in each case. Also, the Potency entry in [8], in assay [9], in [10], in assay [11], in [17] and in assay [12] was “inactive” throughout. Also, the Potency result in [13] was “inactive”. Moreover, the result in assay [16], in assay [18] and in assay [14] was inactive.
Regarding `CCC(=O)O[C@]1(C(=O)COC)[C@@H](C)C[C@H]2[C@@H]3CCC4=CC(=O)C=C[C@]4(C)C3(F)[C@@H](O)C[C@@]21C` (some centres undefined), the Potency entry in assay [17], in [12], in assay [15] and in [13] was “inactive” each time. Also, the call in assay [14] was inactive.
In the case of `O=P(c1ccccc1)(c1ccccc1)c1ccccc1`, the compound was classed as inactive in assay [2], in assay [16] and in assay [14]. In addition, the Potency result (in assay [3]; in assay [4]; in [5]; in [6]; in [7]; with Aromatase (Homo sapiens)) was “inactive” throughout. Further, the Potency entry in assay [8], in assay [9], in [10], in assay [17], in assay [12] and in [13] was “inactive” in each case.
As to `CCCCCCCCCC(C)C=O` (centres undefined), the compound was classed as inactive in [2] and in assay [16]. For the same compound, the Potency entry (in [7]; with Aromatase (Homo sapiens); in [8]; in assay [9]; in assay [10]; in [12]) was “inactive” each time. Besides, the Potency in assay [11] is 19.5 µM (active).
In the case of `C[C@H](N)C(=O)N[C@@H](C)C(=O)NC1[C@H]2CN(c3nc4c(cc3F)c(=O)c(C(=O)O)cn4-c3ccc(F)cc3F)C[C@@H]12` (some centres undefined), the Potency result in assay [12] and in [13] was “inactive” throughout. In addition, the outcome in assay [18] and in [14] was inactive.
In the case of `Nc1ccc(C(=O)Oc2ccccc2)c(O)c1`, the result in [2], in assay [16], in [18] and in assay [14] was inactive. The Potency entry (in assay [3]; in assay [7]; with Aromatase (Homo sapiens); in assay [10]; in [11]; in [17]) was “inactive” in each case. Moreover, the Potency entry in assay [12], in [15] and in assay [13] was “inactive” in each case. The values for the Potency in [4] and in assay [5] were 13.4 µM [inconclusive] (active) and 6.68 µM (active), respectively.

The values are drawn from PubChem BioAssay (Tox21).
